Reference: PubChem BioAssay AID1224861 (National Center for Advancing Translational Sciences (NCATS), 2016)
Inconclusive results are not listed. Values without a mark were called inactive. The source made the active and inactive calls. Calls come from the whole dose curve; as a rule, active = well fitted cell-killing curve with a large enough effect; inconclusive = small, poorly fitted or top-dose-only effect, or effect the other way; inactive = flat fitted curve, though single readings scatter.

Assay: Compound cytotoxicity measured by an ATP content assay as a counter-screen for lead compounds in human astrocytes
Details: human astrocytes viability, ATP luminescence; series mostly up to 46.1 µM; activity change, negative = cytotoxicity: at the top concentration
Procedure: National Center for Advancing Translational Sciences [NCATS] Johns Hopkins University School of Medicine Florida State University Assay Overview: Many compounds can cause cytotoxicity at high compound concentrations. […] The compound cytotoxicity may also cause side effects or toxicity in human. Thus, the compound cytotoxicity needs to be measured in each cell type and each compound incubation time - same as these in the compound screening assay. The compound cytotoxicity can be measured by cell viability assays such as the ATP content assay. We use an ATP content assay kit for cell viability measurement. It measures ATP content (level) in human astrocytes using a luminescence readout that is proportional to viable cell numbers. Decrease in the luminescence signal after the compound treatment indicates reduced cell viability and cell death caused by compound treatment.
Assay Protocol Summary: The medium for astrocytes contains AM basal medium (ScienCell, Cat.# 1801), AGS (ScienCell, Cat.# 1801), 10% FBS, and 1% Pen/Strep. The ATP content assay kit (PerkinElmer, Cat.# 6016731) was used to determine cell viability. The reagent was reconstituted and prepared as described by the manufacturer. Cells were seeded in 384- or 1536-well assay plates and cultured at 37 C with 5% CO2 for 16 to 20 hours. The typical cell seeding density in the 1536-well plate assay is 350 cells/well in 3 ul medium for astrocytes in the tissue cultured treated/PDL coated plates. Compounds were added to cells and incubated for a specific time such as 6, 24, or 72 hours before addition of the reagent mixture of the ATP content assay kit at 1:1 ratio. After incubation at room temperature for 10 minutes, the luminescence intensity in assay plates was measured using a ViewLux plate reader (PerkinElmer). […] The percentage inhibitions of the decreased cell viability by small molecules were then calculated that indicate compound cytotoxicity.

| Structure (SMILES) | Potency | activity change, negative = cytotoxicity |
| --- | --- | --- |
| O=C(Nc1cc2cc[nH]c2cn1)c1ccccc1 | 0.489 µM (active) | – |
| CC(=NNC(=S)N1CCC1)c1ccccn1 | 17.3 µM (active) | – |
| Oc1cc(O)cc(/C=C/c2ccc(O)c(O)c2)c1 | 8.69 µM (active) | – |
| CC(C(=O)O)c1ccc(C(=O)c2cccs2)cc1 (stereo not given) | – | -16.1% |
| COc1ccc(CC2=NN3C([C@@H](CCc4ccccc4)[C@@H](C)O)=NC(C)C3C(=O)N2)cc1OC (stereo not given in full) | – | 5.6% |
| O=c1c2ccccc2nc2n1CCc1c-2[nH]c2ccccc12 | – | -15.3% |
| CCCCCCCCCCCC(=O)[O][Sn]([CH2]CCC)([CH2]CCC)[O]C(=O)CCCCCCCCCCC | – | 1.27% |
| Cc1[nH]c(C=C2C(=O)Nc3ccccc32)c(C)c1CCC(=O)O | – | -0.919% |
| O=C(O)c1cc([N+](=O)[O-])ccc1NCCCc1ccccc1 | – | -21.8% |
| COc1cc2nc(N3CCN(C(=O)C4CCCO4)CC3)nc(N)c2cc1OC (stereo not given) | – | 10.5% |
| CCCCCNC(=O)N1CCC(CN(Cc2ccc(Cl)cc2)Cc2ccc([N+](=O)[O-])s2)C1 (stereo not given) | – | 10.8% |
| CC(C(=O)O)c1ccc(-c2ccccc2)c(F)c1 (stereo not given) | – | 18.4% |
| O=C(/C=C/c1ccc(O)cc1)c1ccc(O)cc1O | – | 15.3% |
| O=S(=O)(O)CCSSCCS(=O)(=O)O | – | -2.01% |
| O=C(Oc1ccccc1)c1cccc(C(=O)Oc2ccccc2)c1 | – | 6.57% [at 96.3 µM] |
| Nc1ncnc2c1ncn2[C@@H]1O[C@@H](CO)[C@H](O)[C@H]1O | – | -1.06% [at 23.8 µM] |
| O=C1C(Cl)=C(NCCN2CCOCC2)C(=O)c2ncccc21 | 7.74 µM (active) | – |
| c1ccc(CCNc2nc(-c3ccccc3)cs2)cc1 | – | -6.7% |
| COCCn1c2c([n+](Cc3cnccn3)c1C)C(=O)c1ccccc1C2=O | 0.138 µM (active) | – |
| Cc1cc(O)c2c(c1)C(=O)c1cc(O)cc(O)c1C2=O | – | 7.02% |

| Structure (SMILES) | Potency | activity change, negative = cytotoxicity |
| --- | --- | --- |
| Cc1c(NC(=O)c2ccc(C(C)(C)C)cc2)cccc1-c1cn(C)c(=O)c(Nc2ccc(C(=O)N3CCOCC3)cc2)n1 | – | -12.9% |
| O=C(Nc1ncc([N+](=O)[O-])s1)c1cccs1 | – | -6.69% |
| C[C@@H](N)c1ccc(C(=O)Nc2ccnc3[nH]ccc23)cc1 | – | -11.5% |
| Nc1cc(C(F)(F)F)ccc1S | – | -10.8% |
| CN(C)c1ccc(C(=C2C=CC(=[N+](C)C)C=C2)c2ccccc2)cc1 | – | -28.5% |
| CCOCCOC(=O)/C=C/c1ccc(OC)cc1 | – | 14.2% |
| O[C@@H](COc1cccc2ncccc12)CN1CCN(C2c3ccccc3[C@@H]3[C@H](c4ccccc42)C3(F)F)CC1 (stereo not given in full) | – | -4.19% |
| CN(C)c1cc(NC(=O)CNC(C)(C)C)c(O)c2c1C[C@@H]1C[C@H]3[C@H](N(C)C)C(=O)C(C(N)=O)=C(O)[C@@]3(O)C(=O)C1=C2O | – | -1.32% |
| CN(C)c1ccc2cc(C(=O)N[C@@H](CCCN=C(N)CCl)C(=O)NCc3ccccc3)ccc2c1 | – | 16.8% |
| CC(=C(CCOC(=O)C(C)C)SSC(CCOC(=O)C(C)C)=C(C)N(C=O)Cc1cnc(C)nc1N)N(C=O)Cc1cnc(C)nc1N | – | -9.52% |
| CN(C)CCCSc1ccccc1NC(=O)/C=C/c1ccccc1 | – | 9.71% |
| c1ccc2[nH]c(-c3cscn3)nc2c1 | – | -24.6% |
| CCCCCCOc1ccccc1C(N)=O | – | 15.9% |
| Cc1ccc(O)c(N=Nc2ccccc2)n1 | 4.35 µM (active) | – |
| COc1cc2nc(-c3ccc(N4CCN(C)CC4)cc3)nc(NCCN3CCOCC3)c2cc1OC | – | -8.43% |
| O=C(O)c1cccc(-c2noc(-c3ccccc3F)n2)c1 | 5.48 µM (active) | – |
| N#CC1(c2ccc(NC(=O)c3cccnc3NCc3ccncc3)cc2)CCCC1 | – | -18.6% |
| N[C@H](CSC(c1ccccc1)(c1ccccc1)c1ccccc1)C(=O)O | – | 1.27% |
| CC(O)=C(C#N)C(=O)Nc1ccc(C(F)(F)F)cc1 | 6.9 µM (active) | – |
| O=c1oc2cc(O)ccc2s1 | – | -3.03% |
